Measurements reported in the supplement of paper PMC11732987, “Enantioselective OTUD7B fragment discovery through chemoproteomics screening and high-throughput optimisation” (Communications Chemistry, 2025).

Legend:
Assay in all cases: log2 ratio of Biotin-Ahx-Ub-VS probe labelling (fragment/DMSO); higher = less target engagement (more negative = stronger competition), active = hit call of the paper (q ≤ 0.05, log2 ratio ≤ -1)
Conditions in all cases: compound concentration: 200 uM; treatment time: 3 h
[1] = target: USP16 (UniProt Q9Y5T5)
In short: (§1)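 Using Biotin-Ahx-Ub-VS at 0.5 µM final for 1 h, DUBs were labelled in HEK293T lysate (495 µg per sample) that had first been treated in triplicate with fragment at 200 µM or vehicle for 3 h. NeutrAvidin enrichment, LysC and trypsin digestion and diaPASEF LC-MS/MS followed. Spectronaut label-free quantities were global-median-normalised. Values are average log2 fragment/vehicle ratios by unpaired t-test, using proteins with ≥2 unique peptides.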

[2] = target: T1, USP19 (UniProt O94966)
T1 sequence (whole entry): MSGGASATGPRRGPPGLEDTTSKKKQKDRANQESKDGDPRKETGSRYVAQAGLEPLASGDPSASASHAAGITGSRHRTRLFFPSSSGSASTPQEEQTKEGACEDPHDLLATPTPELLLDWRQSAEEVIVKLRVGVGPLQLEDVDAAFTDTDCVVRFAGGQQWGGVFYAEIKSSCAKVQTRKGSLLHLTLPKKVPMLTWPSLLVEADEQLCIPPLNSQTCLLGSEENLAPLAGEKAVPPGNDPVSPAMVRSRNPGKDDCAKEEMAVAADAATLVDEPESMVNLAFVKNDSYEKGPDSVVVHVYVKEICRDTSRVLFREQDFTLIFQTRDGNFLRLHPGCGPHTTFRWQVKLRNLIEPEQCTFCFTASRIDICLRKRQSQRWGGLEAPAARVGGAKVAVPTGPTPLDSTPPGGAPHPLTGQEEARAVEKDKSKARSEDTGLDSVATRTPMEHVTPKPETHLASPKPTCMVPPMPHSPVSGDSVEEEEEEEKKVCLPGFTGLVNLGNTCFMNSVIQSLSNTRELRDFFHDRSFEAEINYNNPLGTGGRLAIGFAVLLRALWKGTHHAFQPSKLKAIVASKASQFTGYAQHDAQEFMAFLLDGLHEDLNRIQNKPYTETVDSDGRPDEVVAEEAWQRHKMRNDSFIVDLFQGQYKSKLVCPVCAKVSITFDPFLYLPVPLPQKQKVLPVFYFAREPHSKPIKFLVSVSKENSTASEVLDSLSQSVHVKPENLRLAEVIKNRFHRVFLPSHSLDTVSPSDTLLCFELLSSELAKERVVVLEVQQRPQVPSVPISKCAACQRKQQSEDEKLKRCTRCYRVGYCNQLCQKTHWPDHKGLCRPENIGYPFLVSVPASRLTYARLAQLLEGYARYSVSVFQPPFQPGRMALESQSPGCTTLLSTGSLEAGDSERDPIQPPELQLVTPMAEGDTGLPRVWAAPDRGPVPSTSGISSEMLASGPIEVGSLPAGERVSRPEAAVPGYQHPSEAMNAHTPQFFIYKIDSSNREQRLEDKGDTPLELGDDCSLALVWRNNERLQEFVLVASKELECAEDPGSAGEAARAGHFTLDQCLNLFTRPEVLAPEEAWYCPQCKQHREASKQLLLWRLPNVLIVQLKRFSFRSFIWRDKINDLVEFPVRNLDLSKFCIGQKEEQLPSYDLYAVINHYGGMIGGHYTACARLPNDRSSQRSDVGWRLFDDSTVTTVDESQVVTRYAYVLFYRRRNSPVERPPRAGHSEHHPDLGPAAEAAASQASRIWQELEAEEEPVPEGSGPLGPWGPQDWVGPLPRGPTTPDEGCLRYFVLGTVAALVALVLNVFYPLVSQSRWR
In short: as §1

[3] = target: USP24 (UniProt Q9UPU5)
In short: as §1

[4] = target: T2, USP25 (UniProt Q9UHP3)
T2 sequence (whole entry): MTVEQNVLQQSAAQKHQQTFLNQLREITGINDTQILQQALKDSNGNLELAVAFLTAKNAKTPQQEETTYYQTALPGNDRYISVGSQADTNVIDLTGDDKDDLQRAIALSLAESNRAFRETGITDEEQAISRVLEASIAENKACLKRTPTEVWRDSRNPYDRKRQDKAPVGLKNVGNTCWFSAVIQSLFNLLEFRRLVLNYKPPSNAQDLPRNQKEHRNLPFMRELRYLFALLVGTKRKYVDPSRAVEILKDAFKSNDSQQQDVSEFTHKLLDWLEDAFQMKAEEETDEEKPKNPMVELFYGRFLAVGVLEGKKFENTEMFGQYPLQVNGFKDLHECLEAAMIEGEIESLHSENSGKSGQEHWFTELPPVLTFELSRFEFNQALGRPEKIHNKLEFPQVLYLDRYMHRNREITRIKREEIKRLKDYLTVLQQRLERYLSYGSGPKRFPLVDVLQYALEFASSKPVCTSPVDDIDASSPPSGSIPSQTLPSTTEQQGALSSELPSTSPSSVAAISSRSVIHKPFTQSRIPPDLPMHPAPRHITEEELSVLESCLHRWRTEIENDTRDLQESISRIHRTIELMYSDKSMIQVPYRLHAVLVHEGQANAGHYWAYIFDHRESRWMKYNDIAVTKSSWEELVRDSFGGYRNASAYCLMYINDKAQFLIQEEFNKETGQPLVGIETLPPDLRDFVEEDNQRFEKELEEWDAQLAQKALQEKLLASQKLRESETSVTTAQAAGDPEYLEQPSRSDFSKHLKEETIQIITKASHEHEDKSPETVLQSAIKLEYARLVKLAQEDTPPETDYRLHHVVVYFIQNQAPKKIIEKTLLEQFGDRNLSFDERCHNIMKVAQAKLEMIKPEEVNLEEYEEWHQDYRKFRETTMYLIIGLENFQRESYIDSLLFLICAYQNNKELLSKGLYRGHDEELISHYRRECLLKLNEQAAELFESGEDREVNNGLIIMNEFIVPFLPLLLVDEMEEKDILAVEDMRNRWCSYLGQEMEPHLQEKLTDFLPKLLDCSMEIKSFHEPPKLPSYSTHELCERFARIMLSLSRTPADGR
In short: as §1

[5] = target: T3, USP28 (UniProt Q96RU2)
T3 sequence (whole entry): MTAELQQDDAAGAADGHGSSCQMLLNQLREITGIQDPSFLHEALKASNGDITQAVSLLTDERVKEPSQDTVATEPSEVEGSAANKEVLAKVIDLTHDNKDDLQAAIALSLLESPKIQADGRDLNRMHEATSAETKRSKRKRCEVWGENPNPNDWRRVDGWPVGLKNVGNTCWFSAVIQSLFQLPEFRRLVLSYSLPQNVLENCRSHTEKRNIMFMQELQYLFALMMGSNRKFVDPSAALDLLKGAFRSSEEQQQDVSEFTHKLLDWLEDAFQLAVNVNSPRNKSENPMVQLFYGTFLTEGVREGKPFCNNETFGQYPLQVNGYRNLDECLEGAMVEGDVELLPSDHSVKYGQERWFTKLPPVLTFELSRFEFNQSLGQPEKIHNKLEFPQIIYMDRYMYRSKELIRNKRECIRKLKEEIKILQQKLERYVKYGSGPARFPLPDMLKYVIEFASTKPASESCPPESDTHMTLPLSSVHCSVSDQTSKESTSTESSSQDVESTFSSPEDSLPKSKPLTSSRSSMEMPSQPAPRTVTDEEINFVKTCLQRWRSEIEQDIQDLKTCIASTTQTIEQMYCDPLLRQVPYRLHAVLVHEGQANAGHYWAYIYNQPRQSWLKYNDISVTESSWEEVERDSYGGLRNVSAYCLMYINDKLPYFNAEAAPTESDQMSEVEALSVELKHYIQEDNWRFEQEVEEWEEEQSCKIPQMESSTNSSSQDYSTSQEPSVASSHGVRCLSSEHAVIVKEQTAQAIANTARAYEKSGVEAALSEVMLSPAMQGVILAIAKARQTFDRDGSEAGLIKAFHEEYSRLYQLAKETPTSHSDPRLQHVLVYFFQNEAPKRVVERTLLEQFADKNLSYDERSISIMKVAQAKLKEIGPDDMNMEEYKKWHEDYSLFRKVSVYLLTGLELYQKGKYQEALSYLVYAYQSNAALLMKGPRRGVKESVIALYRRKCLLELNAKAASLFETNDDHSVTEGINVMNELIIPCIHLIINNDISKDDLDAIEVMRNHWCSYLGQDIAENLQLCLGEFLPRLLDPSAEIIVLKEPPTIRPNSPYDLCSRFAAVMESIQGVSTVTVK
In short: as §1

Measured: log2 ratio of Biotin-Ahx-Ub-VS probe labelling

USP24, sequence (Q9UPU5 whole entry): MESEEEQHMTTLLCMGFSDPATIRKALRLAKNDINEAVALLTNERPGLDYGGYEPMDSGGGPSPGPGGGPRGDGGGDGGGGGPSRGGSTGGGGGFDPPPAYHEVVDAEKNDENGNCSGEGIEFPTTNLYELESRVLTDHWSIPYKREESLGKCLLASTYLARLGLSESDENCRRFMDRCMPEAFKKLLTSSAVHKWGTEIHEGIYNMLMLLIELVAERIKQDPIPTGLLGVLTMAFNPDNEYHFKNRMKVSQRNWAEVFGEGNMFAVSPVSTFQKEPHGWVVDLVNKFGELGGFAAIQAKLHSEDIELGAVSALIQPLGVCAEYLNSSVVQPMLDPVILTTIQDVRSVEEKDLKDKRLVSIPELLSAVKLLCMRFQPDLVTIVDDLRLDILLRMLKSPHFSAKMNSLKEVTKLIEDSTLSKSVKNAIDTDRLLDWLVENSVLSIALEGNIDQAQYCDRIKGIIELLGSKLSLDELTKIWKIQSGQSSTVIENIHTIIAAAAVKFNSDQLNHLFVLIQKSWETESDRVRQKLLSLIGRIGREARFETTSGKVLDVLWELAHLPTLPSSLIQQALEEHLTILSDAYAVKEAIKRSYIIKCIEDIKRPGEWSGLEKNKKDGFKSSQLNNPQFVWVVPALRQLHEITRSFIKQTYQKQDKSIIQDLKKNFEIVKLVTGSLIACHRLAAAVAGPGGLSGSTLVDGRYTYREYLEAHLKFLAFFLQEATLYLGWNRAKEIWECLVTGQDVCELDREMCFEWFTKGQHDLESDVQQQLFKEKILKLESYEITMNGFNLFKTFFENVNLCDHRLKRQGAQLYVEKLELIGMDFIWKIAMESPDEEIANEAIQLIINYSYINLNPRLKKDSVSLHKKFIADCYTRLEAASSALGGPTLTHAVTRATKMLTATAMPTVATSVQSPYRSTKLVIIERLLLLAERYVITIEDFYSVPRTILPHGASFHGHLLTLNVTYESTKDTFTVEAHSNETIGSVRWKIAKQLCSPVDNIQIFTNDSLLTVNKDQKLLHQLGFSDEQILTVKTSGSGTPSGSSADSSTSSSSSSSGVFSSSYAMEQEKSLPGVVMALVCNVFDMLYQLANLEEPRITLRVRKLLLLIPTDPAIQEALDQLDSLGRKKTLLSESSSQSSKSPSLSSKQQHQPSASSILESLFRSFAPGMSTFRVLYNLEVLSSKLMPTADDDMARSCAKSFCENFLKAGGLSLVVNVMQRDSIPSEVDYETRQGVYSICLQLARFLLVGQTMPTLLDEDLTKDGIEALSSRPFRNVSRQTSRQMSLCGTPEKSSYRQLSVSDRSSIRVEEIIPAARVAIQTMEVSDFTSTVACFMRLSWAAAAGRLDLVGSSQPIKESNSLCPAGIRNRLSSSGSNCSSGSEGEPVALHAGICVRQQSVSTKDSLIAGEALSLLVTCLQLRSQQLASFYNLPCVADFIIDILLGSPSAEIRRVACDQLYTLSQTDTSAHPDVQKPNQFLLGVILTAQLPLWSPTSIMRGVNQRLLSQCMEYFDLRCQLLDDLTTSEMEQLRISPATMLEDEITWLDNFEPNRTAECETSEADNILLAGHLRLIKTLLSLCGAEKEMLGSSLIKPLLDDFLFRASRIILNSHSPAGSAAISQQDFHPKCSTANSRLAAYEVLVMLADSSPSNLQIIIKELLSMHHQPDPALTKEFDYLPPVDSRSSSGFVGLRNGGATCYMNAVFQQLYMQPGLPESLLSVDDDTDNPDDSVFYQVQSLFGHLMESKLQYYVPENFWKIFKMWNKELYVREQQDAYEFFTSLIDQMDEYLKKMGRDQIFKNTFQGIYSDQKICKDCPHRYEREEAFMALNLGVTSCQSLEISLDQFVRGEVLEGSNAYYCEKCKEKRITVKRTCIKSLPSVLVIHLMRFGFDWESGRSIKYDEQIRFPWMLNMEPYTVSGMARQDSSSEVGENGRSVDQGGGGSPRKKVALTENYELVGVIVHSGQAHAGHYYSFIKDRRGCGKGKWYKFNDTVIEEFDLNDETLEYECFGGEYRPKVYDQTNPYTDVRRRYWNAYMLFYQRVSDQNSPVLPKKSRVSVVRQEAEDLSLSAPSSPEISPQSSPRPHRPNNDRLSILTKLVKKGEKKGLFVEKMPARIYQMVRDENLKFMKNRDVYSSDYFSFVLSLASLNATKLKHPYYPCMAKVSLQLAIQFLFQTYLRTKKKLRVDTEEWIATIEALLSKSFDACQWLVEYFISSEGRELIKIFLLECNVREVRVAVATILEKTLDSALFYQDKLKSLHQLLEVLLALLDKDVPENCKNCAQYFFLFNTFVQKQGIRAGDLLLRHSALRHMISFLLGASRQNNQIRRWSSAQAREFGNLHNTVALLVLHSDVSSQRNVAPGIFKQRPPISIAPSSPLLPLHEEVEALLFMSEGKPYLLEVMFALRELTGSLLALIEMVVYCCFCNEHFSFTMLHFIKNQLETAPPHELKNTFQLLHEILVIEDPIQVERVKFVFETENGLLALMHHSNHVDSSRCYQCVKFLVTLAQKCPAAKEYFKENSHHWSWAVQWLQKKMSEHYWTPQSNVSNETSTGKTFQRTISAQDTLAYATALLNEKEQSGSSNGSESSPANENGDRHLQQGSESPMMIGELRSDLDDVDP
USP16, sequence (Q9Y5T5 whole entry, looked up, the tested form may be a part): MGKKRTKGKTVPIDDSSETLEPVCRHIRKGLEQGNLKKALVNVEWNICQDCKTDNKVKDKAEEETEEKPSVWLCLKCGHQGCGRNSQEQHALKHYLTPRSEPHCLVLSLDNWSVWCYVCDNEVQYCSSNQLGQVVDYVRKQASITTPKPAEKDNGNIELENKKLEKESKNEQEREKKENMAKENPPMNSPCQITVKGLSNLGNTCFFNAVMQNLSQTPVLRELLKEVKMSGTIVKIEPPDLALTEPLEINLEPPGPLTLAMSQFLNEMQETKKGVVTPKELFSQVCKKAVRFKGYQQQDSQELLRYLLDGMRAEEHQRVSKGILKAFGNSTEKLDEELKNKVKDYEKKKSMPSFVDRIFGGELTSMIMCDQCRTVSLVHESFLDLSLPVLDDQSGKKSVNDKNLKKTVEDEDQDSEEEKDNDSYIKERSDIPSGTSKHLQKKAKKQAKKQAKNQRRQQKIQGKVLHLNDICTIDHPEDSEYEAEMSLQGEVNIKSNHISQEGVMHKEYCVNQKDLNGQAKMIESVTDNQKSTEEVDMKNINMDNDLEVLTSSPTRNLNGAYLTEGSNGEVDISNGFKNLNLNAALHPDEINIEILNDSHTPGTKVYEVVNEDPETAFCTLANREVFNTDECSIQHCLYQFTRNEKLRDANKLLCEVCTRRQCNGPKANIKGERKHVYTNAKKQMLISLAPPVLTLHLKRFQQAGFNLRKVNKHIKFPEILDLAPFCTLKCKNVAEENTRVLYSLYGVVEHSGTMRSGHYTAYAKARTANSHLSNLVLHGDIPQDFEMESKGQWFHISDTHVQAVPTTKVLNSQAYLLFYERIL

O=C(CCl)NCCc1ccc(F)cc1
inactive: [1] 0.107 | [2] -0.131 | [3] -0.0496 | [4] -0.326 | [5] -0.328
